# Assay results as given in the supplement of paper PMC6555819.
# Assays:
# Test in all cases: PBM binding z-score (relative to random genomic background probes); higher = stronger binding; sequences stand for … in GC…GCGATTGACAGCGTAGAATGAAGG
# [1] = system: FXR:RXRa (NR concentration 270 nM, RXRa partner concentration 90 nM)
# Procedure, shortened: (§1)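 Binding buffer was PBS pH 7.4 with 2% milk, 0.02% Triton X-100, 1 mM DTT, 0.2 mg/mL BSA and 0.4 mg/ml salmon testes DNA. In it, ligand-free nuclear receptor dimers were incubated 1 h on custom Agilent 4×180K protein-binding microarrays carrying double-stranded probes. Antibodies against each partner (one per run) detected binding, and z-scores were calculated against random background probes after regression normalization of scanned fluorescence.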
# [2] = system: LXRa:RXRa (NR concentration 270 nM, RXRa partner concentration 90 nM)
# Procedure, shortened: as §1
# [3] = system: LXRa homodimer (NR concentration 270 nM)
# Procedure, shortened: as §1
# [4] = system: LXRb:RXRa (NR concentration 270 nM, RXRa partner concentration 90 nM)
# Procedure, shortened: as §1
# [5] = system: LXRb homodimer (NR concentration 270 nM)
# Procedure, shortened: as §1
# [6] = system: PPARa:RXRa (NR concentration 270 nM, RXRa partner concentration 90 nM)
# Procedure, shortened: as §1
# [7] = system: PPARg:RXRa (NR concentration 180 nM, RXRa partner concentration 90 nM)
# Procedure, shortened: as §1
# [8] = system: PPARg:RXRa 270nM:90nM, anti-RXR (NR concentration 270 nM, RXRa partner concentration 90 nM)
# Procedure, shortened: as §1
# [9] = system: PPARg:RXRa 30nM:10nM, anti-RXR (NR concentration 30 nM, RXRa partner concentration 10 nM)
# Procedure, shortened: as §1
# [10] = system: PPARg:RXRa 90nM:30nM, anti-RXR (NR concentration 90 nM, RXRa partner concentration 30 nM)
# Procedure, shortened: as §1
# [11] = system: PPARg:RXRa DBDmut IVT, anti-RXR (DBD mutation: RXRa K156A/R161A, NR concentration 270 nM, RXRa partner concentration 90 nM)
# Procedure, shortened: as §1
# [12] = system: PPARg:RXRa IVT, anti-PPARg (NR concentration 270 nM, RXRa partner concentration 90 nM)
# Procedure, shortened: as §1
# [13] = system: PPARg DBDmut:RXRa IVT, anti-PPARg (DBD mutation: PPARg1 K132A/R137A, NR concentration 270 nM, RXRa partner concentration 90 nM)
# Procedure, shortened: as §1
# [14] = system: PPARg DBDmut IVT, anti-PPARg (DBD mutation: PPARg1 K132A/R137A, NR concentration 270 nM)
# Procedure, shortened: as §1
# [15] = system: PPARg homodimer (NR concentration 180 nM)
# Procedure, shortened: as §1
# [16] = system: PXR:RXRa (NR concentration 270 nM, RXRa partner concentration 90 nM)
# Procedure, shortened: as §1
# [17] = system: PXR homodimer (NR concentration 270 nM)
# Procedure, shortened: as §1
# [18] = system: RARa:RXR (NR concentration 270 nM, RXRa partner concentration 90 nM)
# Procedure, shortened: as §1
# [19] = system: RARa homodimer (NR concentration 270 nM)
# Procedure, shortened: as §1
# [20] = system: RARb:RXRa (NR concentration 270 nM, RXRa partner concentration 90 nM)
# Procedure, shortened: as §1
Sequence,PBM binding z-score [1],PBM binding z-score [2],PBM binding z-score [3],PBM binding z-score [4],PBM binding z-score [5],PBM binding z-score [6],PBM binding z-score [7],PBM binding z-score [8],PBM binding z-score [9],PBM binding z-score [10],PBM binding z-score [11],PBM binding z-score [12],PBM binding z-score [13],PBM binding z-score [14],PBM binding z-score [15],PBM binding z-score [16],PBM binding z-score [17],PBM binding z-score [18],PBM binding z-score [19],PBM binding z-score [20]
ATCCAAAGGTCGACGAGGTGAGTATACACCGTTT,5.35,3.7,0.198,3.13,0.235,4.5,4.29,4.16,1.4,3.03,0.48,2.51,0.787,0.209,1.99,3.05,0.52,3.62,0.92,4.07
CGAACTAGGTCATTGACAGGACAGTTAATAGTAA,4.35,3.12,0.774,2.36,0.0885,4.66,7.39,6.51,3.39,5.59,8.43,8.43,3.82,2.93,2,1.68,0.386,2.32,0.822,3.6
GCTTGTAGATCAAGGTTACGAAAGACTAAGCTAA,0.195,1.01,-0.347,0.883,-0.378,1.97,0.804,1.64,0.408,1.13,1.65,1.67,-0.122,-0.483,0.354,0.724,-0.00407,1.23,0.273,0.947
CCGACTGGGGCATAAGGCTACCATAAGCCAGCCC,-0.264,-0.169,-0.35,-0.67,-1.17,0.356,1.55,2.13,0.339,1.84,2.4,2.19,-1.08,-1.23,0.226,-0.731,-0.51,-0.184,0.133,0.337
CATACAGGGTCAGCTAGCCCAGAGTAGGGACGGC,4.68,3.03,-0.244,2.21,0.0889,4.36,3.35,2.84,0.528,1.8,0.792,2.19,0.206,-0.0933,1.48,2.1,-0.17,3.11,0.642,4.01
CCTACTGGGCCATCAGGTCATAGATATCAACGTT,1.22,0.89,0.812,1.18,-0.323,2.72,3.22,3.9,1.86,3.15,4.5,5.08,0.923,-0.119,1.49,1.15,0.269,1.87,0.283,1.99
GCATATAGGTATTACAAGGTGAAAGTCCGATTGT,0.758,0.25,0.246,0.0719,-0.375,1.38,0.78,0.981,0.434,0.722,1.46,1.46,0.48,1.21,0.307,0.0796,0.205,1.69,0.465,0.417
TTACCAAGGTGAAAGATCGTTGATGCACGCCTTG,0.552,0.392,-0.574,0.286,-0.696,2.36,2.97,3.92,2.25,3.77,1.56,2.99,0.596,0.116,0.393,0.0637,-0.296,0.393,-0.301,1.23
CCACGGAGGACAGAAGGTCAGAGCTGTCCGCTTT,1.39,1.72,-0.0316,1.33,-0.786,2.11,0.277,0.736,-0.771,0.384,0.376,0.519,-0.839,-1.85,0.926,1.56,-0.17,2.2,-0.0117,3.21
GATCCAGGGTCAAGGCCAGAGTACGCGTATTGAT,6.77,4.23,-0.34,3.91,-0.536,5.78,5.86,5.78,2.2,4.41,2.29,3.75,0.299,0.301,2.21,4.33,0.0901,5.29,0.437,4.49
CGTCAAAGTTCAAGGTAACGTCACAGAAAGCAGC,6.25,5.64,2.77,3.46,1.24,4.71,4.58,5.27,2.34,4.03,0.574,2.31,1.5,0.322,2.9,4.33,2.43,3.98,1.32,5.18
GCATATAGGTAATACAAGGAGAAAGTCCGATTGT,0.156,-0.0258,-0.258,-0.357,-0.633,0.37,1.06,0.421,0.217,0.104,3.9,2.35,0.451,1,-0.266,-0.205,0.00189,0.277,0.43,-0.406
GATACAGGGTCAAGGCCGGAGTACGCGTATTGAT,6.13,4.13,0.0137,3.51,-0.495,5.66,5.78,5.32,1.81,3.85,2.69,3.81,-0.0401,0.122,1.8,3.56,0.0329,4.01,0.567,4.55
